According to PubChem BioAssay (NCI):
The panel holds about 83,000 compounds, 20% with a hit somewhere; the sample as a whole holds those more often.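 For each line, cells grew in 96-well plates with the test compound present at a single concentration for 48 hours.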 Values without a mark were called inactive. The source made the active and inactive calls. How the source made its calls: active means growth percent below 10; inactive means the rest.

Experiments:
Experiment in all cases: NCI-60 one-dose screen, 48 h (100 = growth as untreated, 0 = no growth, -100 = all killed)
Details in all cases: 10 µM unless noted
HCT-15 colon = system: HCT-15 colon
HT29 colon = system: HT29 colon
SNB-75 CNS = system: SNB-75 CNS
SNB-19 CNS = system: SNB-19 CNS
U251 CNS = system: U251 CNS
SK-MEL-5 melanoma = system: SK-MEL-5 melanoma
UACC-62 melanoma = system: UACC-62 melanoma
LOX IMVI melanoma = system: LOX IMVI melanoma
SK-MEL-28 melanoma = system: SK-MEL-28 melanoma
PC-3 prostate = system: PC-3 prostate

| SMILES | growth (HCT-15 colon) | growth (HT29 colon) | growth (SNB-75 CNS) | growth (SNB-19 CNS) | growth (U251 CNS) | growth (SK-MEL-5 melanoma) | growth (UACC-62 melanoma) | growth (LOX IMVI melanoma) | growth (SK-MEL-28 melanoma) | growth (PC-3 prostate) |
| --- | --- | --- | --- | --- | --- | --- | --- | --- | --- | --- |
| COc1ccc(Nc2ncc(Br)c(NCCCNC(=O)C3CCC3)n2)cc1 | 21.7% | 31% | -4.95% (active) | 33.1% | 19.8% | 44.2% | 56.6% | 4.32% (active) | 54.7% |  |
| CCOC(=O)c1sc(-c2ccc(OS(=O)(=O)c3ccc(C(C)(C)C)cc3)c(C=O)c2)nc1C | 12.5% | 19.7% | 22.9% | 29.7% | 26% |  | 46.1% | 43.3% | 81.9% | 16.2% |
| O=C1CCC(N2C(=O)c3cccc(NCCCC4CCN(CCNC(=O)c5cc6c(o5)C(=O)c5ccccc5C6=O)CC4)c3C2=O)C(=O)N1 (stereo not drawn) | -80.8% (active) | 1.94% (active) | -99.2% (active) | -96% (active) | -83.6% (active) |  | -96.2% (active) | -90.1% (active) | -6.88% (active) | 2.13% (active) |
| CCOC(=O)c1cnn2c(-c3ccc(Cl)cc3)nc(NCc3ccccc3)nc12 | 47.7% | 51% | 70.3% | 63.5% | 32.2% | 86% | 63.4% | 39.7% |  |  |
| CN(C)CCC(O)(Cc1ccccc1)c1ccccc1 (stereo not drawn) |  |  |  |  |  |  |  |  |  | 92.9% |
| CC[C@]1(O)C[C@H]2CN(CCc3c([nH]c4ccccc34)[C@@](C(=O)OC)(c3cc4c(cc3OC)N(C=O)[C@H]3[C@@](O)(C(=O)OC)[C@H](OC(C)=O)[C@]5(CC)C=CCN6CC[C@]43[C@@H]65)C2)C1 |  |  |  |  |  |  |  |  |  | 18.3% |
| CCn1c(Sc2nnc(NC(C)=O)s2)nc2c1c(=O)n(C)c(=O)n2C | 97.5% | 104% | 90% | 96.8% |  | 98.6% | 93.3% | 90% | 101% | 91.9% |
| O=C1c2ccccc2C(=O)c2cc(Cn3cc[n+](Cc4ccc5ccccc5c4)c3)ccc21 | 98.1% | 73.1% | 62.8% | 79.5% |  | 68.3% | 61.1% | 94.9% | 94.5% | 38.8% |
| Cc1cc(=O)[nH]c(N/N=C/c2cc(Br)ccc2O)n1 |  | 58.9% | 62.9% | 40.6% | 26.8% | 26.3% | 4.29% (active) | 9.27% (active) | 42.8% | 56.8% |
| Clc1ccc(-c2nnc(-c3ccco3)o2)cc1 | 112% | 105% | 89.1% | 90.6% |  | 108% | 93.9% | 97.8% | 125% |  |
| O=C1Nc2ccccc2/C1=N/N=C/c1ccc(OC2OC(CO)C(O)C(O)C2O)cc1 (stereo not drawn) | 105% | 103% | 96.8% | 100% |  | 103% | 101% | 101% | 108% | 105% |
| O=C1c2cccc3c(-c4ccc(-c5nc6c7ccccc7c7ccccc7c6[nH]5)cc4)ccc(c23)C(=O)N1CCN1CCNCC1 | 40.9% | 5.47% (active) | 103% | 103% |  |  | 106% | -55.8% (active) |  | 66.6% |
| COC(=O)[C@]12CC[C@@H](C)[C@H](C)[C@@H]1C1=CC[C@@H]3[C@@]4(C)C(C=O)=C[C@@](C)(CO)C4=CC[C@@]3(C)[C@]1(C)CC2 | 9.41% (active) | 14.5% | 62.6% | 39.4% |  | 35.2% | 42.9% | 26.1% | 26.9% | 16.2% |
| Nc1c(-c2nc3ccccc3c(=O)[nH]2)nnn1-c1ccc(Cl)cc1 | 93.1% | 68.7% | 24.7% | 76% |  | 92.6% | 99.1% | 107% | 81.1% |  |
| CCCCCCN(CCCCCC)CC(O)c1cccc2ccc(Cl)cc12 (stereo not drawn) | 53.4% | 15.9% | 116% |  | 55.2% | 61.8% | 51.4% | 34.7% | 87.9% | 37.1% |
| CN(CCC(=O)/C(=C\c1ccccc1)c1ccc(Cl)cc1)Cc1ccccc1 | 2.09% (active) | 9.63% (active) | 60.3% | 23% |  |  | -36.6% (active) | -58.3% (active) | 9.17% (active) | 45% |

| SMILES | growth (HCT-15 colon) | growth (HT29 colon) | growth (SNB-75 CNS) | growth (SNB-19 CNS) | growth (U251 CNS) | growth (SK-MEL-5 melanoma) | growth (UACC-62 melanoma) | growth (LOX IMVI melanoma) | growth (SK-MEL-28 melanoma) | growth (PC-3 prostate) |
| --- | --- | --- | --- | --- | --- | --- | --- | --- | --- | --- |
| C=CCOc1cccc(/C=C2\SC(=Nc3ccc(O)cc3)NC2=O)c1 | 10.1% | 11.7% | -18.6% (active) | 30.9% |  | -39% (active) | 34.7% | 8.94% (active) | 69.7% | 13.9% |
| c1ccc2c(c1)ncn2-c1nc2ccccc2n2c1nc1ccccc12 | 43.1% | 40.9% | 81.3% | 86.8% |  | 55.8% | 77.3% | 79.1% | 107% | 72.4% |
| COc1ccc(NC(=O)C(=O)c2c[nH]c3ccc(F)cc23)cc1 | 99.2% | 88.4% | 99.7% | 104% |  |  | 99.3% | 105% | 109% | 91.5% |
| Cc1c(Cl)cccc1NS(=O)(=O)c1ccccc1 | 97.3% | 99.8% | 87.9% | 106% |  | 96.7% | 102% | 104% | 99% |  |
| CCNCCNc1cc(-c2ccc(Cl)cc2)c(C#N)c2nc3ccccc3n12 | -78.5% (active) | -32.2% (active) | -76.6% (active) | 36% |  | -99.4% (active) | -82.7% (active) | -77.4% (active) | -90.2% (active) | 27.2% |
| c1ccc([P+](CCCc2n(Cc3ccc4ccccc4c3)c3ccccc3[n+]2Cc2ccc3ccccc3c2)(c2ccccc2)c2ccccc2)cc1 | 85.5% | 23.9% | 91% | 38.5% |  |  | 37.8% | 13.8% |  | 67.5% |
| Nc1c(C(=O)Nc2ccccc2)sc2nc3c(cc12)CCCCCC3 | 16.3% | -9.08% (active) | 4.5% (active) |  | 9.62% (active) | 9.45% (active) |  | 35.1% | 27.8% | 31.8% |
| O=C(/C=C/C12c3ccccc3C(c3ccccc31)C1C(=O)N(c3ccc(Cl)cc3)C(=O)C12)c1ccccn1 (stereo not drawn) | -35% (active) | 1.52% (active) | -18.7% (active) | -71.9% (active) |  | -83.5% (active) | -44.6% (active) | -89.4% (active) | -12.4% (active) | -19.8% (active) |
| CCOC(=O)C1C(=O)C=C(c2cnccn2)CC1c1ccc(OC)c(OC)c1 (stereo not drawn) | 98.9% | 93.1% | 105% | 102% |  | 103% | 101% | 100% | 102% | 70.4% |
| COc1ccc(C2CC(c3ccc4ccccc4c3)=NN2c2nc(O)c(C3=c4cc(Cl)ccc4=NC3=O)s2)cc1 (stereo not drawn) | -33.4% (active) | -46.5% (active) | -51.5% (active) | 3.08% (active) |  | -95.2% (active) | -46.5% (active) | -75.7% (active) | -18.8% (active) | -44.4% (active) |
| COc1cc(-c2ncn(/C=C\c3nnco3)n2)cc(C(F)(F)F)c1 | 17.6% |  | 4.47% (active) | 23.3% | 14.7% | -11.8% (active) | 13.2% | -27.3% (active) | 6.79% (active) |  |
| COc1ccccc1C(=O)NC(=S)Nc1ccc(-c2nc3ccccc3[nH]2)cc1 | 59.5% | 14.8% | -62.7% (active) | 84% |  | 25.8% | 109% | 20% | 69.5% | 86% |
| C=C1C(=O)O[C@H]2[C@H]1CC/C(COC(=O)/C=C\C(=O)NCc1ccc(Cn3c(=O)sn(CCCC)c3=O)cc1)=C\CC[C@@]1(C)O[C@@H]21 | -29.8% (active) | -22.2% (active) | -63.6% (active) | 20.5% |  |  | -97.4% (active) | -83.5% (active) | -92.1% (active) | -59.7% (active) |
| Cc1cc(-c2ccc(N(C)C)cc2)c2sc(=O)[nH]c2n1 | 29.4% | 70% | 53.2% | 55.7% |  | 33.3% | 42.5% | 51.6% | 69% |  |
| CC(=O)c1cc2c(o1)C(=O)c1ccccc1C2=O | -77% (active) | -18.3% (active) | -98.5% (active) | -90.8% (active) |  | -96.3% (active) | -82.7% (active) | -59.3% (active) | -70.8% (active) | -10.4% (active) |
| CCc1cc(Cc2cc(CC)cc(C(C)(C)C)c2O)c(O)c(C(C)(C)C)c1 | 13.8% | 23.3% | 42.1% | 20% |  | 6.03% (active) | 25.7% | 10.5% | 46% | 15.1% |
